Shown are actives, neighbours in structure and some others; about 2.1% of the full set was active somewhere.
FUS suppressor: qHTS for Suppressors of FUS Proteinopathy: Primary screen using FUS-linked yeast assay | 0.24% of 390,000 active | S. cerevisiae FUS-expressing, growth rescue, OD600, 24 h | Potency, µM (series often up to 76.6 µM), actives largely listed as activators;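 further: plate controls were DMSO vehicle for no effect and reference control for full effect; nearly all actives have a fitted effect of over 55% in size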
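S. cerevisiae expressing FUS from galactose induction served as the toxicity model. Growth after 24hr at 30C, read as absorbance at 600 nm, indicates suppression of toxicity; compounds dosed at several concentrations.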
aSyn yeast inh: qHTS of alpha-syn Inhibitors; AID 652106, 2013; Potency, µM (titrated, usually from 46.1 µM), without a hit: at the top dose growth rescue (activation), usual class: activators; 0.14% of 370,000 active; Yeast expressing alpha-synuclein, growth rescue, BacTiter-Glo, 24 h; further: % of control where 0% means no effect; nearly all actives have a fitted effect of over 65% in size
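Readout is rescue of growth in alpha-synuclein-expressing yeast, so inhibitors of toxicity appear as activators. Growth after 24 hr at 30 deg C in galactose medium is quantified by luminescence.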
Abeta yeast res: qHTS for compounds that reverse cellular toxicity of Amyloid beta (A-beta) peptide in yeast: Primary Screen | yeast expressing A-beta42, growth rescue, OD600, 48 h; response scale: 0% DMSO, 100% iron-clioquinol control | Potency, µM (titrated, usually from 46.1 µM), actives largely listed as activators | 0.063% of 410,000 active; further: nearly all actives have a fitted effect of over 55% in size
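Yeast A-beta toxicity model in growth medium with pinned compounds, 48 h at 30 C; growth read as absorbance at 600 nm. Normalized to FeCl3/clioquinol equimolar mix (positive) and DMSO (negative).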
TDP-43 yeast inh: qHTS of TDP-43 Inhibitors. 1.8% of 410,000 active. Potency, µM (top dose mostly 46.1 µM), for inactives: top-dose growth rescue (activation), usual class: activators. TDP-43 expressing yeast growth rescue, BacTiter-Glo, 24 h. AID 652104, 2013; further: % of control where 0% means no effect; nearly all actives have a fitted effect of over 50% in size
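Cell-based yeast growth screen: TDP-43 expression induced in galactose, inoculum OD600=0.02 after raffinose pregrowth to mid-log. Read-out BacTiter-Glo luminescence at 24 hr, 30 deg C; inhibition of toxicity seen as signal increase.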
Starred values were filed as active, the others as inactive; i = inactive; ? = inconclusive; / = no result shown; ! = repeats disagree; [ ] = another dose, or the depositor's remark. The call rests on the fitted dose curve; in most records, active means well fitted curve in the direction sought with a large enough effect; inconclusive means small, poorly fitted or top-dose-only effect, or another doubt; inactive means no such curve, though single readings can be large; an effect the other way counts as inactive or inconclusive. Potency means the concentration at half of the fitted maximal effect.

SMILES	FUS suppressor	aSyn yeast inh	Abeta yeast res	TDP-43 yeast inh
Cc1ncoc1C(=O)N1CCCC(C(=O)c2ccc(Oc3ccccc3)cc2)C1 (stereo not given)	i	-21%	i	-4%
CC(C)Oc1cccc(-c2csc(N3CCC(C(N)=O)CC3)n2)c1	i	/	/	/
O=[N+]([O-])c1ccc(Nc2cccc(F)c2)nc1	i	1%	i	13µM*
Cc1ccccc1NC(=O)c1cccc2c1-c1ccccc1C2=O	i	/	/	/
COc1ccccc1C(=O)NCCc1csc(-c2ccc(C(F)(F)F)cc2)n1	?	/	i	25µM*
CCCCOCCCNC(=O)C[C@@H]1C(=O)N(CCc2ccc(Cl)cc2)C2=CCCCC[C@]21C(=O)OC	i	/	/	/
Cc1ccc(S(=O)(=O)NC2c3cccc4cccc(c34)C2Sc2ncccn2)cc1 (stereo not given)	/	2%	i	16µM*
COc1cccc(-n2cc(-c3ccc(F)cc3)[nH]c2=S)c1	i	1%	?	11µM*
COc1ccc(C(=O)COC(=O)c2cc([N+](=O)[O-])ccc2N2CCOCC2)c(OC)c1	/	0%	i	?
C/C(=N\Nc1ccc([N+](=O)[O-])cc1)c1cccc(N)c1	i	4%	i	14µM*
N#CC1(c2ccccc2)CCCN1C(=O)c1ccccc1Cl (stereo not given)	i	5%	i	20%
COc1c(C(C)(C)C)cc(S(=O)(=O)N2c3ccccc3C[C@H]2C)cc1C(C)(C)C	i	/	/	/
Cc1cc(C)cc(Nc2ncc3c(n2)CC(c2ccco2)CC3=O)c1 (stereo not given)	?	-16%	i	16µM*
COc1cccc(/C=C2\SC(N3CCC(C)CC3)=NC2=O)c1OC	i	1%	i	?
O=C(Oc1cccc(C(=S)N2CCOCC2)c1)c1ccc([N+](=O)[O-])cc1[N+](=O)[O-]	i	-56%	i	11µM*
Cc1ccc(C(=O)N2CCC(C(=O)c3c(C)cc(C)cc3C)CC2)cc1	?	2%	i	18µM*
CCOC(=O)N/N=C\c1ccc([N+](=O)[O-])o1	i	2%	i	11%
CC(C)c1nnc2n1N=C(c1ccc(Cl)cc1)CS2	i	0%	i	20µM*
O=C1C(=O)N(C2CCN(C(=O)c3ccccc3F)CC2)CCN1Cc1ccc(F)cc1	i	/	i	18%
c1ccc2cc3[nH]c(CNc4nc(N5CCOCC5)nc5c4ncn5-c4ccsc4)nc3cc2c1	14µM*	/	/	/
O=C(OCC(=O)N1CCCC1=O)c1nc(Cl)c(Cl)c(Cl)c1Cl	i	4%	i	25µM*
CC(=O)Nc1nc(COc2ccc3ccccc3c2)cs1	i	/	i	7.1µM*
O=C(NC1CCCCN(Cc2ccc(Cl)cc2)C1=O)c1ccc(F)c(F)c1 (stereo not given)	i	/	/	/
CCOC(=O)N1CCN(C(=O)C2CCN(S(=O)(=O)c3cc(Cl)ccc3Cl)CC2)CC1	?	15%	i	11µM*
c1ccc(-c2nn3c(C4CCCCC4)nnc3s2)cc1	i	3%	i	20µM*
SMILES	FUS suppressor	aSyn yeast inh	Abeta yeast res	TDP-43 yeast inh
COc1ccc(C(C)NC(=S)NCc2ccc(F)cc2)cc1 (stereo not given)	i	0%	11µM*	?
N#Cc1ccccc1COC(=O)CCC(=O)c1cccs1	i	-6%[1.84 µM]	i	22%
COC(=O)[C@]12C[C@H](CC(=O)N3CCOCC3)C(=O)N(CCc3ccc(OC)c(OC)c3)C1=C[C@H](C(C)C)O[C@@H]2C1CC1	i	/	/	/
CCC(=O)Nc1c(C(=O)Nc2ccc3c(c2)OCCO3)oc2ccccc12	i	6%	i	11µM*
CN1c2ccccc2Oc2nnc(Cl)cc21	i	16µM*	i	11µM*
O=c1c2ccccc2nc(/C=C/c2cccc3ccccc23)n1-c1ccc(F)cc1F	32µM*	/	i	9%
O=C(Nc1ccc(F)cc1)OCc1cn(Cc2cccc(F)c2F)nn1	i	/	/	/
O=C(COc1ccccc1Cl)Nc1ccc(N2CCCC2)cc1	i	4%	i	23%
O=C(OC12CCCN(C1)/C(=C/c1ccccc1)C2)c1ccccc1 (stereo not given)	i	/	/	/
O=C(CCc1ccccc1)N[C@H]1[C@H](OC(=O)c2ccco2)CCC[C@]12C(=O)N(Cc1ccccc1)c1ccccc12	i	/	/	/
O=Cc1ccc(-c2ccc(Cl)cc2Cl)[nH]1	i	10%	i	20µM*
COc1ccc(C2CC(c3cccs3)=NN2C(=O)CSC2=NCCS2)cc1 (stereo not given)	35µM*	9%	i	29%
Cc1ccc(OCC(=O)NNC(=S)NC(=O)C(C)(C)C)c(Br)c1	i	24%	i	5µM*
CC(=O)Nc1cccc(NC(=O)CCn2c(=O)sc3ccccc32)c1	i	-1%	?	17%
Cc1ccc(-c2cc(-c3ccccc3Cl)c(C#N)c(N)n2)o1	i	4%	i	?
COC(=O)C[C@H]1C=C[C@H](NC(=O)Cc2ccccc2)[C@@H](CO)O1	i	3.5µM*	i	21%
CCOc1ccccc1C(=O)N(Cc1cc(OC)c(OC)c(OC)c1)c1ccccn1	i	/	i	-1%
CC(C)=NNc1nc(-c2ccc([N+](=O)[O-])cc2)cs1	i	6%	i	13µM*
CCN(C(=O)CSc1nnc(-c2cccnc2)n1Cc1ccco1)c1ccccc1C	i	/	/	/
O=C(NNC(=O)c1ccco1)c1ccccc1	i	-14%	i	-11%
COc1ccc(NC(=O)c2nn(C)c3c2CSc2ccc(C)cc2-3)cc1OC	i	/	i	22µM*
Cc1c(NS(=O)(=O)c2ccc3c(c2)OCCO3)cccc1-c1nc2cccnc2s1	i	?	i	35µM*
COc1ccccc1C(=O)NNC(=O)C(=O)Nc1cccc(Cl)c1C	i	-52%	i	11µM*
Cc1ccc(C(=O)N/C(=C\c2ccccc2)C(=O)NCc2cccnc2)cc1	i	-8%	i	2µM*
Cc1ccc2cc(C)c3nnc(SCC(=O)c4cccs4)n3c2c1C	i	1%	i	?
SMILES	FUS suppressor	aSyn yeast inh	Abeta yeast res	TDP-43 yeast inh
COC(=O)C1CN(Cc2cn(CCOC(C)=O)nn2)CCS(=O)(=O)N1Cc1ccc(C)cc1 (stereo not given)	i	/	/	/
COC(=O)[C@]12C[C@H](CC(=O)NCC3CCCCC3)C(=O)N(Cc3cccc4ccccc34)C1=C[C@H](COCc1ccccc1)O[C@@H]2C	i	/	/	/
CC1CCN(c2ccccc2NC(=O)c2ccc(F)cc2)CC1	i	/	i	13µM*
C[C@]12CCC(O)CC1=CCC1C2CC[C@]2(C)/C(=N\NC(N)=S)CCC12 (stereo not given in full)	i	3%	2.5µM*	25%
Cc1ccc(N2C(=O)C(Cl)=C(N3CCOCC3)C2=O)c(C)c1	i	-2%	i	20µM*
CN(c1ccc(Cl)cc1)c1cc(=O)n(C)c2ccccc12	i	4%	i	16µM*
